Here are results for 70 compounds from the antibiotic and cytotoxicity screens of Wong et al. (2023).

Out of some 39,000 compounds screened, about 3,300 (8.5%) were called active. The sample holds actives, similar compounds and a random draw of the others, so the mix is not that of the screen.

The subject of this assay is HepG2. The assay can be described thus: cytotoxicity call (relative viability < 0.9). The conditions noted are these: 10 µM.
Take `COc1ccc(CN(C)C[C@@H]2Oc3ccc(NC(=O)Nc4cccc5ccccc45)cc3C(=O)N([C@@H](C)CO)C[C@H]2C)cc1`: the cytotoxicity call was “inactive”. Take `C[C@@H]1CN([C@H](C)CO)C(=O)c2cc(NS(=O)(=O)c3ccc(Cl)cc3)ccc2O[C@@H](C)CCCCO[C@H]1CN(C)C(=O)Nc1ccc(F)cc1`: the cytotoxicity call is “active”. As to `O=C(O)[C@H]1Cc2ccccc2CN1`, the cytotoxicity call is “inactive”. To `C[C@H](CO)N1C[C@H](C)[C@H](CN(C)C(=O)Nc2ccc(F)cc2)OCCCC[C@H](C)Oc2ccc(NS(=O)(=O)c3ccc(Cl)cc3)cc2C1=O` belongs “active”; to `Cc1ccc(S(=O)(=O)N(C)C[C@H]2Oc3ccc(NC(=O)CCN4CCOCC4)cc3C(=O)N([C@@H](C)CO)C[C@H]2C)cc1`, “inactive”. As for `C[C@@H]1CCCCO[C@H](CN(C)C(=O)c2ccccc2)[C@@H](C)CN([C@H](C)CO)C(=O)c2cc(NS(=O)(=O)c3ccc(F)cc3)ccc2O1`, the cytotoxicity call is “inactive”. `CC(C)NC(=O)N(C)C[C@@H]1Oc2c(NS(=O)(=O)c3cccs3)cccc2C(=O)N([C@@H](C)CO)C[C@@H]1C`: the cytotoxicity call is “inactive”. Take `COc1cccc(NC(=O)N[C@@H]2CC[C@H](CC(=O)N3CCN(C)CC3)O[C@H]2CO)c1`: the cytotoxicity call was “inactive”. With `Cc1ccc(S(=O)(=O)Nc2ccc3c(c2)CC(=O)N([C@H](C)CO)C[C@H](C)[C@@H](CN(C)Cc2ccc(Cl)c(Cl)c2)O3)cc1` the entry was “inactive”; with `CCc1nn(C)c2c(=O)c(=O)c2n(C)[nH]1`, “inactive”; with `C[C@H]1CN([C@@H](C)CO)C(=O)c2cc(NC(=O)c3ccncc3)ccc2O[C@@H]1CN(C)S(=O)(=O)c1cccs1`, “inactive”. Consider `Cc1noc(C)c1NC(=O)Nc1ccc2c(c1)C(=O)N([C@H](C)CO)C[C@@H](C)[C@H](CN(C)C(=O)Nc1ccccc1)OCCCC[C@@H](C)O2`, for which the cytotoxicity call is “inactive”. As to `C=CCNC(=O)[C@H]1[C@@H]2C(=O)O[C@@H](c3ccccc3)[C@@H](c3ccccc3)N2[C@@H](c2ccc(O)cc2)[C@]12C(=O)N(C(=O)OCCOC)c1ccc(C#CC3(O)CCCCCC3)cc12`, the cytotoxicity call was “inactive”.

Take `CCc1nc(N)nc(N)c1-c1ccc(Cl)cc1`: the cytotoxicity call is “active”. As to `C[C@@H]1CN([C@@H](C)CO)C(=O)c2cccc(NC(=O)Nc3ccc(F)cc3)c2O[C@H]1CN(C)Cc1ccc(C(=O)Nc2ccccc2N)cc1`, the cytotoxicity call was “inactive”. In the case of `Cc1ccc(S(=O)(=O)Nc2ccc3c(c2)C(=O)N([C@@H](C)CO)C[C@H](C)[C@@H](CN(C)S(C)(=O)=O)OCCCC[C@@H](C)O3)cc1`, the cytotoxicity call was “inactive”. To `O=C1CCC(C(=O)N2CSCC2C(=O)O)N1` (stereo not given) belongs “active”; to `CN(C)CCNC(=O)[C@H]1Cn2ccnc2C2(CCN(Cc3nccs3)CC2)O1`, “inactive”; to `C[C@H]1CN([C@@H](C)CO)C(=O)c2ccccc2-c2ccccc2CO[C@H]1CN(C)C(=O)c1cc(Cl)cc(Cl)c1`, “inactive”. In the case of `C[C@@H]1CN([C@@H](C)CO)S(=O)(=O)c2ccc(-c3cncnc3)cc2O[C@H]1CN(C)C(=O)NC1CCCC1`, the cytotoxicity call was “inactive”.

For the compound `C[C@H](CO)N1C[C@H](C)[C@@H](CN(C)C(=O)Nc2ccccc2C(F)(F)F)OCc2ccccc2-c2ccccc2C1=O`, the cytotoxicity call is “inactive”. With `C[C@H]1CCCCO[C@@H](CN(C)C(=O)Nc2ccc(C(F)(F)F)cc2)[C@@H](C)CN([C@@H](C)CO)C(=O)c2cc(NS(=O)(=O)c3cccs3)ccc2O1` the entry was “inactive”; with `C[C@H](CO)N1C[C@H](C)[C@H](CN(C)Cc2cccc3c2OCCCO3)OCc2cn(nn2)CCCC1=O`, “inactive”; with `COc1ccc(CN(C)C[C@H]2OCCCC[C@@H](C)Oc3ccc(NC(=O)Nc4ccc(F)cc4)cc3C(=O)N([C@@H](C)CO)C[C@H]2C)cc1`, “inactive”. With `C[C@H](CO)N1C[C@H](C)[C@@H](CN(C)C(=O)Nc2ccc(F)cc2)Oc2ccc(NS(C)(=O)=O)cc2CC1=O`, the cytotoxicity call is “inactive”. As for `COc1ccc(NC(=O)Nc2ccc3c(c2)C(=O)N([C@H](C)CO)C[C@H](C)[C@H](CN(C)CC2CCCCC2)OCCCC[C@H](C)O3)cc1`, the cytotoxicity call is “inactive”. To `C[C@@H]1CCCCO[C@H](CN(C)Cc2ccc3c(c2)OCO3)[C@@H](C)CN([C@@H](C)CO)C(=O)c2cc(NC(=O)Nc3cccc4ccccc34)ccc2O1` belongs “active”.

`C[C@H]1CC=CC[C@@H](c2ccc3c(c2)OCO3)NC(=O)[C@H](Cc2ccccc2)N(C)C(=O)c2ccccc2O1`: the cytotoxicity call is “inactive”.

`O=C(Cc1ccccn1)NCC[C@H]1CC[C@@H](NC(=O)CN2CCOCC2)[C@H](CO)O1`: the cytotoxicity call is “inactive”. With `CN(CC=CC#CC(C)(C)C)Cc1cccc2ccccc12.Cl`, the cytotoxicity call is “inactive”. Turning to `COc1cc(-c2cc(=O)c3c(s2)N(c2ccc(OC)c(OC)c2)[C@@H](c2ccc(O)c(OC)c2)CC3=O)ccc1O`, the cytotoxicity call was “inactive”. To `C=CC[C@@H](CC(=O)N[C@@H](CO)Cc1ccccc1)C(=O)N1CCC[C@@H]1COC(=O)[C@@H](CC=C)NC(=O)OCC1c2ccccc2-c2ccccc21` belongs “inactive”; to `CCCCCCCCCCCCCCCC(=O)OCC(NC(=O)C(Cl)Cl)C(O)c1ccc([N+](=O)[O-])cc1` (stereo not given), “inactive”. As for `C[C@H](CO)N1C[C@H](C)[C@@H](CN(C)S(=O)(=O)c2cccs2)OCCCC[C@H](C)Oc2ccc(NC(=O)Nc3ccc(C(F)(F)F)cc3)cc2C1=O`, the cytotoxicity call is “inactive”. In the case of `COc1ccc(S(=O)(=O)N(C)C[C@H]2Oc3c(NC(=O)C4CC4)cccc3C(=O)N([C@@H](C)CO)C[C@H]2C)cc1`, the cytotoxicity call was “inactive”.

Consider `C[C@@H]1CN([C@@H](C)CO)C(=O)c2cc(NC(=O)CCC(F)(F)F)ccc2O[C@@H]1CN(C)C(=O)Nc1cccc2ccccc12`, for which the cytotoxicity call was “inactive”.

With `C[C@H]1CN([C@@H](C)CO)C(=O)Cc2cc(NS(C)(=O)=O)ccc2O[C@H]1CN(C)C(=O)Nc1ccccc1`, the cytotoxicity call is “inactive”.

For the compound `O=c1n(-c2ccccc2)c(=O)n2n1CC(COc1ccccc1)=C1[C@@H](CCc3ccccc3)OB(O)C[C@@H]12`, the cytotoxicity call is “inactive”. As to `COCCOC(=O)N1C(=O)[C@@]2(c3cc(C#CCNC(N)=O)ccc31)[C@H](c1ccc(O)cc1)N1[C@H](c3ccccc3)[C@H](c3ccccc3)OC(=O)[C@H]1[C@@H]2C(=O)N1CCc2cc(OC)c(OC)cc2C1`, the cytotoxicity call was “inactive”. `Cc1noc(C)c1S(=O)(=O)Nc1ccc2c(c1)C(=O)N([C@@H](C)CO)C[C@@H](C)[C@@H](CN(C)C(=O)Nc1ccc3c(c1)OCO3)O2`: the cytotoxicity call was “inactive”.

On to `C[C@@H]1CCCCO[C@@H](CN(C)Cc2ccc(C(F)(F)F)cc2)[C@H](C)CN([C@H](C)CO)C(=O)c2cc(NS(=O)(=O)c3ccc(Cl)cc3)ccc2O1`, for which the cytotoxicity call was “active”.

Turning to `CC#CC(=O)NS(=O)(=O)c1ccccc1`, the cytotoxicity call was “inactive”.

With `O=C1O[C@H](c2ccccc2)[C@H](c2ccccc2)N2[C@H]1[C@@H](C(=O)NC[C@@H](O)c1ccccc1)[C@]1(C(=O)Nc3ccc(C#CC4(O)CCCCCC4)cc31)[C@H]2c1ccccc1OCCO`, the cytotoxicity call was “inactive”. With `COc1ccc(CN(C)C[C@@H]2OCCCC[C@H](C)Oc3ccc(NC(=O)Nc4cccc5ccccc45)cc3C(=O)N([C@H](C)CO)C[C@H]2C)cc1` the entry was “active”. Regarding `C=CCC[C@@H](Cc1ccc(F)cc1)C(=O)OC[C@@H](NC(=O)[C@@H](CC=C)CC(=O)N[C@H](CO)Cc1ccccc1)C(C)(C)C`, the cytotoxicity call is “active”. On to `CNC[C@@H]1Oc2ccc(NS(=O)(=O)c3cn(C)cn3)cc2CC(=O)N([C@H](C)CO)C[C@@H]1C`, for which the cytotoxicity call was “inactive”. With `CC(C)C[C@@H](NC(=O)CCN)C(=O)O` the entry was “active”; with `C[C@@H]1CN([C@H](C)CO)C(=O)c2cccc(NC(=O)Nc3ccc(C(F)(F)F)cc3)c2O[C@@H]1CN(C)Cc1ccc(-c2ccccc2)cc1`, “active”.

For the compound `COCC(=O)Nc1ccc2c(c1)C(=O)N(C)[C@@H]1CC[C@H](CC(=O)N3CCc4ccccc4C3)O[C@H]1CO2`, the cytotoxicity call was “inactive”.

As to `Cc1cc(-c2ccccc2)oc2cc3ccccc3c1-2`, the cytotoxicity call is “inactive”.

In the case of `NC(=O)CC1=NC(=O)CS1`, the cytotoxicity call is “inactive”. For the compound `Cn1c(=O)c2c(nc(NCCN)n2C)n(C)c1=O`, the cytotoxicity call is “inactive”.

Regarding `O=C(N[C@@H]1C=C[C@@H](CC(=O)N2CCOCC2)O[C@@H]1CO)c1ccccn1`, the cytotoxicity call was “inactive”. `C[C@H](CO)N1C[C@H](C)[C@@H](CN(C)C(=O)c2cccnc2)Oc2cc(-c3cccc(C#N)c3)ccc2S1(=O)=O`: the cytotoxicity call was “inactive”. For the compound `C[C@H]1CCCCO[C@H](CN(C)C(=O)Nc2ccccc2)[C@@H](C)CN([C@@H](C)CO)C(=O)c2cc(NC(=O)Nc3ccc(F)cc3)ccc2O1`, the cytotoxicity call was “active”. Turning to `C[C@H]1CN([C@@H](C)CO)C(=O)c2cc(NC(=O)Cc3ccccc3)ccc2O[C@@H]1CN(C)S(=O)(=O)c1cn(C)cn1`, the cytotoxicity call is “inactive”. Regarding `C[C@@H]1CN([C@H](C)CO)C(=O)c2c(c3ccccc3n2C)-c2ccccc2CO[C@H]1CN(C)C(=O)Nc1ccc(-c2ccccc2)cc1`, the cytotoxicity call is “active”. With `C[C@H](CO)N1C[C@H](C)[C@H](CN(C)S(=O)(=O)c2ccc(F)cc2)OCCCC[C@H](C)Oc2ccc(NC(=O)NC3CCCCC3)cc2C1=O` the entry was “active”. For the compound `C=CCC[C@@H](Cc1ccc(F)cc1)C(=O)O[C@@H](CNC(=O)[C@@H](CC=C)CC(=O)N[C@H](CO)Cc1ccccc1)c1ccccc1`, the cytotoxicity call is “active”. In the case of `OCc1ccccc1O[C@@H]1O[C@H](CO)[C@@H](O)[C@H](O)[C@H]1O`, the cytotoxicity call was “inactive”.

Turning to `Cc1ccc(S(=O)(=O)N(C)C[C@H]2Oc3cc(C#Cc4ccncc4)ccc3S(=O)(=O)N([C@@H](C)CO)C[C@@H]2C)cc1`, the cytotoxicity call was “active”. As for `C[C@@H]1CCCCO[C@@H](CN(C)Cc2ccc(C(F)(F)F)cc2)[C@H](C)CN([C@@H](C)CO)C(=O)c2cc(NS(=O)(=O)c3cccs3)ccc2O1`, the cytotoxicity call is “inactive”. Regarding `CN(C)C(=O)C[C@H]1CC[C@H]2[C@@H](COC[C@H](O)CN2S(=O)(=O)c2ccccc2)O1`, the cytotoxicity call was “inactive”.

`O=C(NO)c1ccc(-c2cn(CC(=O)N3CCOCC3)nn2)s1`: the cytotoxicity call was “inactive”. Consider `Cc1noc(C)c1S(=O)(=O)N(C)C[C@@H]1OCCCC[C@H](C)Oc2ccc(NC(=O)Nc3ccccc3)cc2C(=O)N([C@@H](C)CO)C[C@H]1C`, for which the cytotoxicity call is “inactive”.

For `COCCN1C[C@H]2CN(Cc3nccn3C)C[C@H]2C1=O`, the cytotoxicity call is “inactive”. To `C[C@H](CO)N1C[C@H](C)[C@H](CN(C)CC2CCCCC2)OCCCC[C@H](C)Oc2ccc(NC(=O)Cc3ccccc3)cc2C1=O` belongs “inactive”. To `C[C@@H]1CCCCO[C@H](CN(C)S(=O)(=O)c2ccc(Cl)cc2)[C@@H](C)CN([C@H](C)CO)C(=O)c2cc(NC(=O)CCC(F)(F)F)ccc2O1` belongs “inactive”. In the case of `COc1ccc(NC(=O)Nc2ccc3c(c2)C(=O)N([C@H](C)CO)C[C@@H](C)[C@@H](CN(C)Cc2ccncc2)OCCCC[C@@H](C)O3)cc1`, the cytotoxicity call was “inactive”.

`C[C@@H]1CCCCO[C@H](CN(C)Cc2ccc(Cl)c(Cl)c2)[C@H](C)CN([C@H](C)CO)C(=O)c2cc(NS(=O)(=O)c3cccs3)ccc2O1`: the cytotoxicity call was “inactive”.
